Hit rate of the full screen: of about 65,000 compounds, about 2,100 (3.2%) showed an effect of 50% or more. The median lay at about -52%. Shown is part of a subset that was picked to be rich in strong results.

The test system of the assay is Plasmodium falciparum. Nature of the assay: Screen against P. falciparum Asexual Blood Stage (ABS), at 5uM. Format: functional, Dd2. The settings on record: tested at 5 uM.
Take `Cc1cnc(N2CCC3(CCCCN3C)C2)nc1` (stereo unspecified): the INHIBITION is -23.5%.
On to `Cc1nc(CN(C)C)cc(N2CCCC(COc3ccc(F)cc3)C2)n1` (stereo unspecified), for which the INHIBITION was 86.4%.
`COc1cccc(CNc2cc(C)nc(-c3ccncc3)n2)c1OC`: the INHIBITION was 89.3%.
The figure for `CCCc1nc(N2CCCN3CCC[C@H]3C2)c2cnn(C)c2n1` is -7.45%; for `CCN(CC)C(=O)C1CCC2(CCNCC2)O1` (stereo unspecified) it is -55.8%.
The figure for `FC(F)(F)c1cccc(C2(CNCc3cc[nH]c3)CCOCC2)c1` is 75.1%; for `c1ccc(CN2CC[C@H]3CO[C@H](CNc4ncccn4)[C@H]3C2)nc1` it is -30.4%.
As to `COc1cccc2c(=O)n(C3CCNCC3)cnc12`, the INHIBITION is -104%.
As to `CCC(CN1CCCC1)NC(=O)C1(c2cccc(F)c2)CC1` (stereo unspecified), the INHIBITION was 84.7%.
The figure for `c1ccc(COC[C@H]2CC[C@H]3[C@H](CCN3Cc3ccco3)O2)nc1` is -63.4%; for `O=C(NC[C@]12COC[C@H]1CN(Cc1ccncc1)C2)c1ccno1` it is -67.3%.
The value for `O=C(NCCc1ccccn1)[C@@]12CCO[C@@H]1CCN(CC1CC1)C2` was 30.8%.
`COc1ncc(-c2cc(NC3CCCC3)nc3[nH]ccc23)c(OC)n1`: the INHIBITION came to 74%.
The value for `OCCN1CCC2(CC1)CC(NCc1ccccn1)c1ccccc1O2` (stereo unspecified) was 70.8%; that for `CCC(O)CN1CCN(C(=O)Cc2ccc(OC)cc2OC)CC1` (stereo unspecified) was -2.14%.
The figure for `CC(C)N1CCC(NCc2cccnc2N(C)Cc2ccccc2)CC1` is 84.1%.
The value for `O=S1(=O)CCC(n2cc(C3=CCN(CCN4CCCCC4)CC3)cn2)C1` (stereo unspecified) was 12.6%; that for `Fc1cccc(O[C@@H]2C[C@H]3CN(Cc4ccncc4)CCN3C2)c1` was -111%; that for `Cc1ccc([C@]2(O)CC[C@H]3CN(Cc4ccncc4)C[C@H]32)nc1` was -23.8%.
Regarding `CO[C@H]1CN(Cc2ccc(C)o2)[C@@H]2CCCO[C@H]12`, the INHIBITION is given as 11.8%.
Turning to `c1ccc(C[C@H]2CN(C3CCOCC3)CC[C@H]2OCC2CC2)cc1`, the INHIBITION is on record as 74.9%.
The figure for `Cc1cc(CN2C[C@@H]3CCCO[C@@H]3[C@H](N(C)C(C)C)C2)no1` is -18.2%.
The figure for `CCc1nc(CN2CCN(C(=O)Cc3c(C)noc3C)CC2)cs1` is -46.1%; for `Cc1ccc(CN(CCN(C)C)Cc2c(C)nc3sccn23)o1` it is 84.6%; for `O=C1[C@@H]2CN(Cc3ccccn3)C[C@H]2CCN1c1cncnc1` it is -99.9%.
On to `O=C1NC2(CCNCC2)CC1c1ccncc1` (stereo unspecified), for which the INHIBITION is recorded as -134%.
The value for `c1cncc(CO[C@H]2CN(Cc3ccco3)[C@@H]3COC[C@H]23)c1` was -14.4%; that for `Cn1cc(CN2CCC3(CCCN3Cc3cccnc3)CC2)cn1` was -18.8%; that for `Cc1ccc(N2C[C@@H]3CN(Cc4ccsc4)CCO[C@@H]3C2)nn1` was -56.6%.
In the case of `CCOc1cc(CNCCCn2ccnc2)cc(Cl)c1OCC`, the INHIBITION is recorded as 77.3%.
Turning to `Cc1nccc([C@@H]2C[C@@H]3CCN(Cc4cccs4)C[C@H]3O2)n1`, the INHIBITION is recorded as -92.1%.
As to `CN(C)CCn1nc(C2CCN(Cc3ccccc3)C2)c2cccnc21` (stereo unspecified), the INHIBITION was found to be 71.9%.
The value for `CN(C)[C@@H]1CN(C(=O)Cc2ccc(F)cc2)[C@@H]2CCCO[C@H]12` was -29.9%.
The figure for `CCc1cccnc1NCc1cnc(N2CCOCC2)nc1` is -53.7%.
Turning to `CN1CC[C@H](N(Cc2ccccc2)Cc2ccccc2)C[C@H](O)C1`, the INHIBITION came to 72.1%.
For the compound `CCCN1CCN(C(=O)c2cnccc2C)[C@H]2CS(=O)(=O)C[C@H]21`, the INHIBITION is on record as -12.9%.
As to `CO[C@H]1CN(CC2CC2)[C@@H]2CCCO[C@H]12`, the INHIBITION is on record as 7.3%.
With `N[C@@H]1CCC[C@@H](Oc2ccc(F)cc2Oc2ccccc2)[C@@H]1O`, the INHIBITION is reported as 77.4%.
The value for `CO[C@H]1CCN(S(=O)(=O)N(C)C)[C@@H]2CN(Cc3cccnc3)C[C@H]12` was -7.26%; that for `O=C(Nc1ccccc1)[C@H]1CN2CC[C@H]1C[C@@H]2Cn1cc(CCO)nn1` was -52.4%.
The figure for `CC[C@H]1CN2CC[C@H]1C[C@@H]2CNC(=O)c1ccco1` is -29.4%.
The figure for `COCCN1CCN(Cc2cccnc2)[C@H]2CS(=O)(=O)C[C@H]21` is -9.43%; for `O=C1Nc2ccccc2CC12CCN(CCO)C2` (stereo unspecified) it is -93.6%; for `CC(C)c1cc(N2CC[C@H](F)C2)n2nccc2n1` it is 70.9%.
As to `O=C([C@@H]1C[C@@H]2CCN(Cc3ccccn3)C[C@H]2O1)N1CCCO1`, the INHIBITION amounted to -36.6%.
The figure for `CCN(CC)CCN1CCO[C@H]2[C@@H](OCc3ccccn3)CC[C@@H]21` is -115%; for `O=C(Cc1ccccc1)N1CCN(Cc2noc(C3CC3)n2)CC1` it is -62.4%.
As for `CCc1c(C)[nH]c(C2(N)CCCC2)nc1=O`, the INHIBITION is listed as -43.5%.
`Cc1ccc(CC(=O)N2CCN(CC(C)O)CC2)cn1` (stereo unspecified): the INHIBITION is given as -89.8%.
The figure for `O=C(Cc1ccc(O)c(Cl)c1)N1CCN(CC2CC2)[C@@H]2CS(=O)(=O)C[C@@H]21` is -53.2%; for `Cc1nc(CC(=O)N2CCN(C(C)c3ccccc3F)CC2)cs1` (stereo unspecified) it is -60.5%.
